Hits are enriched below; roughly 4.8% of the tested compounds scored in any of these assays.
hgDAF-12 ag: H. glycines DAF-12 receptor agonists, primary screen, cell-based, luminescence, HEK293, GAL4 fusion, UAS-luciferase; Nuclear hormone receptor DAF-12 (Heterodera glycines), GAL4 fusion; HEK293 GAL4-hgDAF12 UAS-luciferase reporter, agonist luminescence; normalized to butyrate control; activation, % at 6.8 µM; actives 1.8% (n = 370,000);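 active = activation above a cutoff set at the mean of all screened compounds plus 3 SD, cut at about 10% in these data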;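 note: 0% = DMSO wells and 100% = sodium butyrate wells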
DAX1 inh-1: DAX1 (NR0B1) inhibitors on StAR promoter, primary screen, cell-based, luminescence, SF-1 (NR5A1), full-length DAX-1. HEK293T StAR-luciferase reporter, SF-1/DAX-1 repression relief. inhibition, % at 6.8 µM. actives 1.1% (n = 370,000). AID 652010, 2013;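 active = inhibition above the mean over all tested compounds plus 3 SD, cut at about 3.6% in these data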;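 note: 0% = DAX-1 cells with DMSO and 100% = cells lacking DAX-1 with DMSO; higher inhibition means more luminescence from relief of DAX-1 repression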
SMARCA2 act: SMARCA2 (BRM) function activators, primary screen, cell-based, luminescence, high throughput. MG213 cells, MMTV-luciferase reporter, dexamethasone, overnight. activation, % at 9.1 µM. actives 1% (n = 370,000). AID 652017, 2013; in the data active = activation above about 7.8%;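 note: 0% = vehicle wells and 100% = reference activator wells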
DAX1 inh-2: DAX1 (NR0B1) inhibitors, primary screen, cell-based, HEK293, Gal4-DAX1, luciferase luminescence; Nuclear receptor subfamily 0 group B member 1 (Homo sapiens), P51843; HEK293 Gal4-DAX1 luciferase reporter; inhibition, % at 6.75 µM; actives 0.99% (n = 340,000);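 active = inhibition above the mean over all tested compounds plus 3 SD, cut at about 4.2% in these data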;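 note: 0% = DAX1-transfected cells with DMSO and 100% = empty-vector control cells with DMSO; inhibition shows as a rise in luminescence from relieved DAX1 repression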
Target sequence (P51843 207-470 limits assumed): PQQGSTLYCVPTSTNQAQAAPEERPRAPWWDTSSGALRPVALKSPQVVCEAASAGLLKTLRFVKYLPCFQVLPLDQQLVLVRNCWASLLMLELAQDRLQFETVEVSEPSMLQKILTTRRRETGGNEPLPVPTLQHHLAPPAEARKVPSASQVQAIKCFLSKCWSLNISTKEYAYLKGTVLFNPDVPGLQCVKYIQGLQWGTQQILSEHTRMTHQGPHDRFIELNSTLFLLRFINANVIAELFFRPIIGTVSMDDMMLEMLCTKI
ssDAF12 agonist: S. stercoralis DAF-12 nuclear receptor activators, primary screen, cell-based, luminescence, HEK293, GRIP1 co-expression, lit1-tk-luc | HEK293 ssDAF-12/GRIP1 lit1-tk-luc reporter; % of 3 µM dafachronic acid response | activation, % at 6.8 µM | actives 1% (n = 370,000) | Nuclear hormone receptor DAF-12 (Strongyloides stercoralis);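 active = activation above the mean over all tested compounds plus 3 SD, cut at about 0.9% in these data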;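 note: 0% = DMSO-only wells and 100% = 3 µM delta7-dafachronic acid wells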
hcDAF12 agonist: H. contortus DAF-12 nuclear receptor activators, primary screen, cell-based, luminescence, HEK293, lit1-tk-luc reporter; HEK293 hcDAF-12 lit1-tk-luc reporter; 0% DMSO, 100% Δ7-dafachronic acid; activation, % at 6.8 µM; actives 1.4% (n = 370,000); AID 652067, 2013;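 active = activation above the mean of all tested compounds plus 3 SD, cut at about 5.5% in these data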;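 note: 100% = response to 3 µM Δ7-dafachronic acid high control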
SMARCA2 act conf: SMARCA2 (BRM) function activators, confirmation, cell-based, luminescence, triplicate | shares compounds with SMARCA2 act | MG213 cells, MMTV-luciferase with dexamethasone, overnight; MG213 cells expressing E1A, Rb sequestered; DMSO wells 0%, reference activator 100% | activation, % at 9.1 µM | actives 30% (n = 3,500) | AID 652260, 2013;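 active = activation above its plate's cutoff, the mean activation of tested wells plus 3 SD, cut at about 7.9% in these data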
VP16 Luc act: GAL4-VP16 luciferase reporter activation, counter-screen for SMARCA2 (BRM) activator project, cell-based, pG5luc, luminescence, high throughput; activation, % at 9.1 µM; actives 41% (n = 3,500); HEK293 GAL4-VP16 pG5luc reporter; scaled: DMSO wells 0%, SAHA wells 100%; AID 686939, 2013; shares compounds with SMARCA2 act;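 active = activation above the solvent-only control well mean plus 3 SD, averaged across control plates, cut at about 5.2% in these data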
LXR ag: LXR agonists, Gal4 luciferase reporter, confirmation, counter-screen for hcDAF-12 agonist project, cell-based, luminescence, HEK293, H. contortus campaign. shares compounds with hcDAF12 agonist. HEK293 Gal4-LXR tk-luc reporter, 24 h; normalized: DMSO 0%, positive control 100%. activation, % at 6.8 µM. 3,400 tested, under 10 active. AID 743027, 2013;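 active = mean percent activation of the reporter above a cutoff set as the average over tested compounds plus their standard deviation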
Target sequence (P55055 whole entry, looked up, the tested form may be a part): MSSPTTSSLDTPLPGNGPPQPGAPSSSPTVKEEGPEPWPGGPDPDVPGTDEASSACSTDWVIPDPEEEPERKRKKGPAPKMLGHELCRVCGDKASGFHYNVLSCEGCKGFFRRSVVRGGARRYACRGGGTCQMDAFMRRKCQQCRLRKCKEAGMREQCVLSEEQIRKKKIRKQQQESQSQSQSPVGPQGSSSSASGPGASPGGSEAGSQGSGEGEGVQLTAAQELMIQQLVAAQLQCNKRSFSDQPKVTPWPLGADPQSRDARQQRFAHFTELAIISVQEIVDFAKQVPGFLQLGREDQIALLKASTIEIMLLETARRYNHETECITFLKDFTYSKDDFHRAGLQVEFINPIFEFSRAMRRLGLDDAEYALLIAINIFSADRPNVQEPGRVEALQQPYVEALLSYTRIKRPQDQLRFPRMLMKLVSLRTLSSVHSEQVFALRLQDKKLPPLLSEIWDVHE
hcDAF12 ag: H. contortus DAF-12 receptor agonists, confirmation, cell-based, luminescence, HEK293, lit1-tk-luc, triplicate; shares compounds with hcDAF12 agonist; HEK293 hcDAF-12 lit1-tk-luc reporter; % of Δ7-dafachronic acid response; activation, % at 6.8 µM; actives 61% (n = 3,400);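 active = mean activation across triplicate tests above the threshold derived from the earlier primary screen, cut at about 5.5% in these data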;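 note: 0% = DMSO only wells and 100% = 3 µM Δ7-dafachronic acid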
Numbers without * were called inactive; . = no result shown.

SMILES	hgDAF-12 ag	DAX1 inh-1	SMARCA2 act	DAX1 inh-2	ssDAF12 agonist	hcDAF12 agonist	SMARCA2 act conf	VP16 Luc act	LXR ag	hcDAF12 ag
COc1ccc(-c2ccc(C(=O)Nc3ccc(NC(C)=O)cc3)c3occc23)c(C)c1	1.2	-1.1	0.6	.	-1.1	-0.1	.	.	.	.
Cc1nn(-c2cccc(C(F)(F)F)c2)c(Cl)c1/C=N/Nc1cccc(C(=O)O)c1	13.2*	3.7*	12.5*	-2.1	-0.3	10.5*	10.0*	15.5*	1.3	9.5*
COC(=O)[C@]12C[C@H](CC(=O)NCc3cccc4ccccc34)C(=O)N(Cc3ccco3)C1=C[C@H](C(C)(C)C)O[C@@H]2C	-2.3	0.7	-4.3	.	-0.8	-2.8	.	.	.	.
COc1cc2c(cc1NC(=O)c1ccccc1F)CCCC2	9.9	1.5	9.3*	0.4	0.2	8.2*	4.4	7.6*	0.2	6.7*
Cc1ccc(C)c(S(=O)(=O)N2CCN(C(=O)[C@@H](NC(=O)c3ccc(F)cc3)C(C)C)CC2)c1	-5.2	0.6	-1.9	0.7	-0.6	-1.1	.	.	.	.
CCOc1ccc(NC(=O)c2ccc3c(c2)C(=O)N(Cc2ccncc2)C3=O)cc1	-2.4	-1.2	-0.8	0.2	-0.5	0.2	.	.	.	.
COc1cccc(C(=O)/C=C/Nc2ccc(S(=O)(=O)Nc3onc(C)c3C)cc2)c1	9.5	3.2	12.0*	0.5	-0.5	13.2*	-0.5	-0.5	0.0	1.9
c1ccc(N=Nc2ccc3cccccc2-3)cc1	6.3	0.5	9.6*	2.3	1.8*	9.1*	13.7*	13.2*	0.7	10.2*
O=C(N/N=C/C=C/c1ccccc1)c1ccncc1	2.6	0.7	-3.4	2.1	-1.5	1.0	.	.	.	.
Cc1cc2[nH]c3c(c[n+](C)c4ccccc34)c2cc1C	6.3	-0.7	112.2*	-0.1	1.0*	14.4*	-15.7	-0.7	1.7	10.2*
Cc1ccc(NCc2ccco2)cc1C	-1.2	-0.1	2.9	1.5	-0.5	3.1	.	.	.	.
CCN(CC)CCN1C(=O)c2cccc3cc(N)cc(c23)C1=O	-0.1	-0.3	11.5*	-1.5	-0.1	7.6*	26.1*	2.0	-0.3	4.8
COc1ccc(CN2CCNC(=O)C2CC(=O)NCC2CCOCC2)c(F)c1 (stereo not given)	1.7	0.5	-1.5	0.1	-1.3	2.0	.	.	.	.
CCOc1ccccc1NC(=O)CSc1nc2ccccc2nc1N1CCCC1	3.1	-0.5	8.3*	0.1	1.5*	8.0*	-2.5	0.4	-0.2	2.9
O=C(Nc1ccsc1C(=O)O)c1ccc(Cl)cc1	10.0	1.5	8.7*	2.1	3.0*	9.1*	10.1*	8.7*	0.8	12.2*
O=C(Nc1ccccc1Cl)c1cc2ccccc2o/c1=N\O	12.8*	1.6	10.9*	4.7*	2.1*	11.3*	15.4*	16.2*	1.5	12.9*
O=C1c2cccc3cc([N+](=O)[O-])cc(c23)C(=O)N1CCN1CCCC1	-0.8	-1.8	64.2*	1.7	7.1*	44.5*	-1.7	6.5*	1.5	16.7*
COC(=O)/C(=N/Nc1ccccc1C)N1CCCc2ccccc21	1.3	-0.8	0.6	-0.4	0.1	2.4	.	.	.	.
CCOC(=O)c1sc(=NC(=O)c2cccs2)n(C)c1C	16.5*	3.0	11.9*	1.4	2.5*	7.8*	7.6	13.7*	2.3	22.9*
CCOC(=O)c1[nH]c2ccccc2c1NC(=O)NC(C)C	-0.1	-0.2	-1.1	2.9	-0.3	3.8	.	.	.	.
Nc1nc(-c2ccc(F)cc2)cs1	2.2	0.9	3.7	0.8	-1.3	1.9	.	.	.	.
CC(=O)c1ccc(N2CCN(C(=O)c3cc(-c4ccncc4)nc4ccc(Cl)cc34)CC2)cc1	-1.2	-2.0	-1.1	1.8	0.0	2.1	.	.	.	.
OCCCNc1c2ccccc2nc2ccccc12	7.0	-0.3	18.9*	0.2	2.3*	19.9*	145.2*	0.9	1.9	28.5*
c1coc(-c2nc3c4ccccc4ccn3c2Cc2ccsc2)c1	12.4*	3.2	20.3*	.	1.6*	7.4*	16.1*	4.8	1.1	15.0*
Cc1nc(SCC(=O)NCc2ccccc2)c2c(=O)n(C)c(=O)n(C)c2n1	1.1	-0.4	-2.8	0.5	-1.1	0.3	.	.	.	.
SMILES	hgDAF-12 ag	DAX1 inh-1	SMARCA2 act	DAX1 inh-2	ssDAF12 agonist	hcDAF12 agonist	SMARCA2 act conf	VP16 Luc act	LXR ag	hcDAF12 ag
Nc1cc2c3c(cccc3c1)C(=O)N(CCN1CCCC1)C2=O	-6.0	-0.9	19.9*	-0.9	1.8*	16.0*	30.4*	3.3	0.1	11.8*
COc1ccccc1Cn1c(-c2ccco2)nc2nc3ccccc3nc21	1.2	0.6	8.6*	-0.3	-0.4	0.2	3.6	0.8	.	.
Cc1cc(NC(=O)c2ccc3c(c2)C(=O)N(CC(C)C)C3=O)no1	0.1	-0.3	-0.8	-1.6	-0.1	-0.3	.	.	.	.
CCCC[C@H]1COCCS(=O)(=O)N1Cc1cccc(F)c1	0.0	0.2	-1.1	-0.1	-1.3	-1.9	.	.	.	.
C=CCN1C(=O)C(=O)N(Cc2nc3ccccc3s2)C1=O	5.8	1.3	8.7*	3.5	1.2*	9.6*	8.2*	8.3*	0.9	9.7*
CCOC(=O)C(C)(C)Sc1nc2c(cnn2-c2ccc(F)cc2)c(=O)[nH]1	-4.8	0.0	-4.1	1.1	-1.1	-1.0	.	.	.	.
